Active and inactive are the calls of the source.
Assays:
[1] = system: Plasmodium falciparum Sir2 (PF13_0152, Sir2A); assay: pfSir2 binders on small-molecule microarrays, primary screen, biochemical, small-molecule microarray, 635 nm fluorescence (AID 1098); details: small-molecule microarray binding, fluorescence 635 nm; higher = more signal;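 note: score merges spot fluorescence intensity with its signal-to-noise ratio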
[2] = small-molecule microarray binders of probe aDKK1, primary screen, biochemical, biotinylated probe, 635/667 nm fluorescence (AID 1099); details: higher = more signal;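 note: score merges 667nm spot fluorescence with signal to noise across triplicate slides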
[3] = small-molecule microarray binders of probe aCHRDL2, primary screen, biochemical, biotinylated probe, 635/667 nm fluorescence (AID 1100); details: higher = more signal
[4] = splicing luciferase reporter signal modulators, primary screen, spliceosome inhibition project, cell-based, HEK293, splice +/- reporter (AID 1101); details: luminescence, 24 h, higher = more signal, called active from +8 up or from −8 down;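 note: HEK293 cells carrying a splicing-competent luciferase reporter gene; test concentration not given here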
[5] = target: Fibroblast growth factor 10 (Homo sapiens) (UniProt O15520); assay: FGF10 binders on small-molecule microarrays, primary screen, biochemical, small-molecule microarray, 635 nm fluorescence (AID 1102); details: FGF10 binding, fluorescence 635 nm, higher = more signal
[6] = system: glycogen synthase kinase-3 (GSK3A per assay name; protocol says GSK3B); assay: GSK3 binders on small-molecule microarrays, primary screen, biochemical, small-molecule microarray, 635 nm fluorescence, GSK3A (AID 1103); details: small-molecule microarray binding, fluorescence 635 nm; higher = more signal; note: the record names both GSK3A and GSK3B
[7] = target: Epidermal growth factor receptor (Homo sapiens) (UniProt P00533); assay: EGFR binders on small-molecule microarrays, primary screen, biochemical, small-molecule microarray, 635 nm fluorescence (AID 1104); details: EGFR binding, higher = more signal;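 note: score merges 667 nm emission intensity with spot signal to noise over triplicate slides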
[8] = target: Follistatin-related protein 3 (Homo sapiens) (UniProt O95633); assay: FSTL3 binders on small-molecule microarrays, primary screen, biochemical, small-molecule microarray, 635 nm fluorescence (AID 1105); details: FSTL3 binding, higher = more signal;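 note: score merges emission near 667 nm and signal to noise per printed spot across three slides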
[9] = target: Dickkopf-related protein 1 (Homo sapiens) (UniProt O94907); assay: DKK1 binders on small-molecule microarrays, primary screen, biochemical, small-molecule microarray, 635 nm fluorescence scan (AID 1106); details: DKK1 binding, higher = more signal;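 note: score merges emission near 667 nm with signal to noise over three replicate slides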
[10] = system: Inhibin beta A chain (activin A); assay: INHBA (activin A) binders on microarrays, primary screen, biochemical, small-molecule microarray, 635 nm fluorescence scan (AID 1107); details: small-molecule microarray binding, higher = more signal;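 note: mouse activin A protein probed at 4.33 µg/mL on printed slides; score merges bound-protein fluorescence near 667 nm with spot signal-to-noise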
[11] = system: Human papillomavirus type 1a protein E7 (residues 44-93); assay: HPV1a E7 fragment binders on microarrays, primary screen, biochemical, small-molecule microarray, residues 44-93, 635 nm fluorescence (AID 1108); details: small-molecule microarray binding, fluorescence 635 nm; higher = more signal;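 note: E7 fragment applied at 1 µg/mL in TBST for 1 h at 4 C; score combines spot fluorescence with its signal to noise ratio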
[12] = modulators of HCV replicon luciferase signal, primary screen, HCV replication inhibitor project, Huh7 cells, luciferase reporter (AID 1109); details: 48 h, higher = more signal;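 note: huh7 hepatoma cells harbouring a luciferase neomycin HCV replicon reporter; luciferase luminescence as measure of HCV replicon replication; test concentration not given here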
[13] = target: Left-right determination factor 2 (Homo sapiens) (UniProt O00292); assay: LEFTY2 binders on small-molecule microarrays, primary screen, biochemical, small-molecule microarray, 635 nm fluorescence scan (AID 1110); details: LEFTY2 binding, higher = more signal
[14] = target: Calmodulin-1 (Homo sapiens) (UniProt P0DP23); assay: CALM1 binders on microarrays, EGTA buffer, profiling panel, biochemical, small-molecule microarray, Cy5-labelled CALM1 (AID 1111); details: Cy5-CALM1 binding fluorescence, higher = more signal;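 note: labelled calmodulin applied in Tris saline Tween buffer holding calcium plus EGTA and DTT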
[15] = target: Calmodulin-1 (Homo sapiens) (UniProt P0DP23); assay: calcium-bound CALM1 binders on microarrays, profiling panel, artefact control for SMM control-protein annotation, biochemical, small-molecule microarray, Cy5-labelled CALM1, plus calcium (AID 1112); details: Cy5-CALM1 binding fluorescence, higher = more signal;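 note: score merges spot fluorescence with signal to noise from triplicate slides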
[16] = small-molecule microarray binders of probe aWnt5a, primary screen, biochemical, biotinylated probe, 635/667 nm fluorescence (AID 1113); details: higher = more signal;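 note: score merges 667 nm fluorescence intensity with signal-to-noise per printed feature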
[17] = small-molecule microarray binders of probe aShh, primary screen, biochemical, biotinylated probe, 635/667 nm fluorescence (AID 1114); details: higher = more signal;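 note: probe is biotin-labelled aShh protein from a stem cell growth factor screen; measures binding of labelled protein to compounds printed on the slide; score merges feature fluorescence at 667 nm with signal-to-noise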
[18] = small-molecule microarray binders of probe aNog, primary screen, biochemical, biotinylated probe, 635/667 nm fluorescence (AID 1115); details: higher = more signal;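 note: probe is biotinylated aNog protein used at 0.15 µg/mL for 1 h at 4 C; z-score combines 667 nm fluorescence of each spot with its signal to noise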
[19] = target: Torsin-1A-interacting protein 1 (Homo sapiens) (UniProt Q5JTV8); assay: LAP1 binders from COS7 cell lysate, primary screen, small-molecule microarray, 635/667 nm fluorescence (AID 1116); details: COS7-hLAP1 lysate binding, 635 nm fluorescence, higher = more signal
[20] = target: Alpha-bungarotoxin (Bungarus multicinctus) (UniProt P60615); assay: alpha-bungarotoxin binders on microarray, profiling panel, artefact control for SMM control protein annotation, biochemical, small-molecule microarray, Alexa647 label, 635/667 nm fluorescence (AID 1117); details: alpha-BTX-A647 binding fluorescence, higher = more signal
Alpha-bungarotoxin (Bungarus multicinctus), sequence (P60615 whole entry, looked up): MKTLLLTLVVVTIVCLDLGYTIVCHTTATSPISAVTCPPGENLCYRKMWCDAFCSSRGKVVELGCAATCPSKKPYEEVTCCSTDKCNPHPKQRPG

Dickkopf-related protein 1 (Homo sapiens), sequence (O94907 whole entry, looked up): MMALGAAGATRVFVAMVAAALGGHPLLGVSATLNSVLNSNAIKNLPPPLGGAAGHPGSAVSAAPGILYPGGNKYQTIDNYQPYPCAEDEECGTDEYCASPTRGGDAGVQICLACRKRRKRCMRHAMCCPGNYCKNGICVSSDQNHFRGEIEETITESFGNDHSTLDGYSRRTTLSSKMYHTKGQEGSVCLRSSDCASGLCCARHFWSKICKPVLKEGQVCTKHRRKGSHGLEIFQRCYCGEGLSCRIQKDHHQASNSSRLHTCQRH
Epidermal growth factor receptor (Homo sapiens), sequence (P00533 whole entry, looked up): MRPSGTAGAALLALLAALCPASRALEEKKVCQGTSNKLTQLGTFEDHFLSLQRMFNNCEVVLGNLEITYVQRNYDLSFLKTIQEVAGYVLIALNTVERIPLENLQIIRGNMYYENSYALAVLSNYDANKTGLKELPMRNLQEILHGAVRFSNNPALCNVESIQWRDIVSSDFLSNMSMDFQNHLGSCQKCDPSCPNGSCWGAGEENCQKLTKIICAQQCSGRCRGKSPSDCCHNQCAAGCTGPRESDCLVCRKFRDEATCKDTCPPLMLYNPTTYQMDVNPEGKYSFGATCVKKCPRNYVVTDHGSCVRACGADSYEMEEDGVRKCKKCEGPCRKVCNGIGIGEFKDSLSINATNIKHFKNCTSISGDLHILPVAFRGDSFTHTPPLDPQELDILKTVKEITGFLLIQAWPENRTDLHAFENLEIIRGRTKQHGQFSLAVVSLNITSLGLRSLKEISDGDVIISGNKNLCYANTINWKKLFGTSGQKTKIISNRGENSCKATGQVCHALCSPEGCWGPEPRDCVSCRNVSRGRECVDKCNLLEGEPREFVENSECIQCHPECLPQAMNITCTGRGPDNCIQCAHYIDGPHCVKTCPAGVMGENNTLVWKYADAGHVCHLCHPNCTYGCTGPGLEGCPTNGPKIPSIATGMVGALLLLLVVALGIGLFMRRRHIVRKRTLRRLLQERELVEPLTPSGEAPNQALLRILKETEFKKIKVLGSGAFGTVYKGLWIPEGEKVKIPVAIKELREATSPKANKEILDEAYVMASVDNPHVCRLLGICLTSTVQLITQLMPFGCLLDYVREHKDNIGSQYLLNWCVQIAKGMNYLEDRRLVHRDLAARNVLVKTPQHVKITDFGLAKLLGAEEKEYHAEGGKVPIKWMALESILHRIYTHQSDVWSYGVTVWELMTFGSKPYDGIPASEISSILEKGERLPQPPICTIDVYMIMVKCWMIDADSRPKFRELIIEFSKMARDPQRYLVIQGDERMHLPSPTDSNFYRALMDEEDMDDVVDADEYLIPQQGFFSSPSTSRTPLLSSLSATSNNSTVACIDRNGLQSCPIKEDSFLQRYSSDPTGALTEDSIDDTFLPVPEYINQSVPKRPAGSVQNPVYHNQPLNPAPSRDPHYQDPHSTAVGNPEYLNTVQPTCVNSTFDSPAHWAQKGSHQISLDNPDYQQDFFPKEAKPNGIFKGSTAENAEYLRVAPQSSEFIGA
Fibroblast growth factor 10 (Homo sapiens), sequence (O15520 whole entry, looked up): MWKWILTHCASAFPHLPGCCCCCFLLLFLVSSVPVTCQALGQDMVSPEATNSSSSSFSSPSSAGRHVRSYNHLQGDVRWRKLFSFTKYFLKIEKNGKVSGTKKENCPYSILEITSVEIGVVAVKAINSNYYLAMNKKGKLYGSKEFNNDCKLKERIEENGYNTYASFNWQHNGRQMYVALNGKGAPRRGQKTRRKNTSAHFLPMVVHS
Left-right determination factor 2 (Homo sapiens), sequence (O00292 whole entry, looked up): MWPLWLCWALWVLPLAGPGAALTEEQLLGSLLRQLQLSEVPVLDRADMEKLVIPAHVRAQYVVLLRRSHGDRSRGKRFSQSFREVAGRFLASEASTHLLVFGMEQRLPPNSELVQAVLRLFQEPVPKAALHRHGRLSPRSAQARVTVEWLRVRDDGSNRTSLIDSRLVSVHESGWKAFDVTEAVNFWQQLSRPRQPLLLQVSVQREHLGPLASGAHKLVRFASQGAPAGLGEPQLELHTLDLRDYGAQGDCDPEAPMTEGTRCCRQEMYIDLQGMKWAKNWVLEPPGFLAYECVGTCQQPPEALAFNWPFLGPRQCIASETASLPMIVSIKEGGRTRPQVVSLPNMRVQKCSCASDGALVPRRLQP
Follistatin-related protein 3 (Homo sapiens), sequence (O95633 whole entry, looked up): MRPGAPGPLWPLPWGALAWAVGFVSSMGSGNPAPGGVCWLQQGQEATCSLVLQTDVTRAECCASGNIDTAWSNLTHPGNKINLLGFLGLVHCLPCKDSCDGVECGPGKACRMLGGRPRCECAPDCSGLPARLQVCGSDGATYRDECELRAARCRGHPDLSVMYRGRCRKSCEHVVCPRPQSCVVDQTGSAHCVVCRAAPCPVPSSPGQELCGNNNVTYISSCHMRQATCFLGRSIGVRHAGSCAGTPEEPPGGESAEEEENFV
Torsin-1A-interacting protein 1 (Homo sapiens), sequence (Q5JTV8 whole entry, looked up): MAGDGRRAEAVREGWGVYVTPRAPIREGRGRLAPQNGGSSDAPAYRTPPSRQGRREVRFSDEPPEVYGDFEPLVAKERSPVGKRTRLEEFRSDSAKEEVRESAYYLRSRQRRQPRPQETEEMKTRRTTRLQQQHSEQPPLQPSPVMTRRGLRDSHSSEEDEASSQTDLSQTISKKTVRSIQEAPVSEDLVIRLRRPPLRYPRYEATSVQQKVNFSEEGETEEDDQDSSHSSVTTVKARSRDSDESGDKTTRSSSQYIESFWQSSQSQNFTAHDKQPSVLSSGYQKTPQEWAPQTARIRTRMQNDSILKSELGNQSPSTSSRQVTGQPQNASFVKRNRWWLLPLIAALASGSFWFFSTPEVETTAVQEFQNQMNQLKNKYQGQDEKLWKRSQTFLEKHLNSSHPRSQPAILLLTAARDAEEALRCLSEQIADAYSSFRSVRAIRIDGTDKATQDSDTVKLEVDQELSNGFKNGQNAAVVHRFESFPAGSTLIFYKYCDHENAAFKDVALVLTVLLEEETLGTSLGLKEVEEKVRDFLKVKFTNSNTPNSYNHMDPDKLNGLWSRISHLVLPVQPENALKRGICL

Compound | composite z-score [1] | composite z-score [2] | composite z-score [3] | z-score [4] | composite z-score [5] | composite z-score [6] | composite z-score [7] | composite z-score [8] | composite z-score [9] | composite z-score [10] | composite z-score [11] | z-score [12] | composite z-score [13] | composite z-score [14] | composite z-score [15] | composite z-score [16] | composite z-score [17] | composite z-score [18] | composite z-score [19] | composite z-score [20]
COc1ccc(C(=O)Nc2ccc(CN3C(=O)[C@@]4(O[C@@H](CCO)[C@H]([Si](C)(C)c5ccc(OC)cc5)[C@H]4C)c4ccccc43)cc2)cc1 | 1.32 | 0.381 | 0.47 | -3.19 (inactive) | 0.793 | 1.1 | 0.65 | 1.45 | 1.04 | 1.39 | 0.908 | -5.15 | 0.861 | 0.0404 | -0.608 | 0.0367 | -0.0146 | 0.0395 | 1.12 | 0.643
N#Cc1ccc(NN2C(C(O)c3c(F)cccc3Cl)C=CC3C(=O)N(c4ccccc4)C(=O)C32)cc1 (stereo not given) | 1.08 | 1.42 | 1.19 | 0.615 (inactive) | 0.922 | 0.943 | 0.143 | 1.12 | 0.125 | 0.5 | 1.47 | -0.57 | 0.21 | 2.51 | 1.07 | 0.0724 | -0.195 | 1.65 | 2.65 | 1.59
CCOC(=O)C1=CCC(c2ccc(C)cc2)N(S(=O)(=O)c2ccc(C)cc2)C1 (stereo not given) | 0.751 | 0.524 | 0.845 | -0.688 (inactive) | 0.129 | 0.301 | -0.136 | 0.058 | 0.0296 | 1.42 | 1.12 | -0.905 | 0.175 | 0.367 | 0.172 | -0.0226 | -0.0977 | 0.542 | 0.81 | 1.15
O=C1O[C@H](c2ccccc2)[C@H](c2ccccc2)N2[C@H]1[C@@H](C(=O)NC[C@H](O)c1ccccc1)[C@]1(C(=O)Nc3ccccc31)[C@H]2c1ccc(OCCO)cc1 | 0.884 | 0.569 | 0.672 | 0.985 (inactive) | 0.745 | 1.23 | -0.0151 | 0.464 | 0.289 | 0.286 | 1.38 | -2.05 | 0.119 | 0.475 | 0.245 | -0.0882 | -0.167 | 0.0821 | 1.5 | 1.33
CN(C)CCCNC(=O)[C@@]1(c2ccc([N+](=O)[O-])cc2)CC(=O)N(C2CCCCC2)[C@@H]1c1ccc(CO)cc1I | 1.12 | -0.116 | 0.736 | -3.68 (inactive) | -0.341 | 1.28 | -0.0949 | 0.381 | -0.212 | 0.462 | 1.41 | -3.46 | -0.104 | -0.0828 | -0.245 | -0.0721 | -0.147 | -0.606 | 0.46 | 1.03
CCCCC(=C=CC[C@@H](O)c1ccccc1OCCO)CCO | -0.189 | 0.0035 | 0.001 | 0.579 (inactive) | 0.209 | -1.3 | -0.903 | -0.375 | -0.382 | 0.857 | -0.0803 | -0.23 | -0.855 | 0.184 | 0.23 | -0.147 | -0.366 | -0.034 | 0.212 | -0.0423
C=CCOC(=O)[C@@H]1[C@H]2C(=O)O[C@H](c3ccccc3)[C@H](c3ccccc3)N2[C@H](c2ccc(OCCOC(=O)[C@@H]3C[C@@H]4C(=O)N[C@@H](Cc5ccccc5)C(=O)N4[C@@H]3c3ccc(O)cc3)cc2)[C@@]12C(=O)Nc1ccc(I)cc12 | 1.46 | -0.191 | -0.35 | -1.17 (inactive) | 1.16 | 1.19 | 0.711 | 1.38 | 1.03 | 0.518 | 1.38 | -0.726 | 0.56 | 0.75 | 0.299 | -0.0981 | 0.178 | -0.0784 | -0.289 | 1.02
CCC(CC)C(O)C1C=CC2C(=O)N(C)C(=O)C2N1Nc1ccccc1 (stereo not given) | 0.695 | 0.332 | 0.9 | 0.464 (inactive) | 0.603 | 0.499 | 0.0611 | 0.698 | 0.371 | 0.867 | 0.948 | 0.347 | -0.054 | 1.44 | 0.463 | -0.0863 | 0.128 | 1.09 | 1.64 | 1.04
CCOC1=C2C(CN(S(=O)(=O)c3ccc(C)cc3)C2c2ccc(C)cc2)C2C(=O)N(c3ccccc3)C(=O)C2C1 (stereo not given) | 0.9 | 0.0373 | 0.267 | -0.113 (inactive) | 1.25 | 0.36 | 0.171 | 0.782 | 0.207 | 0.809 | 1.11 | -0.348 | 0.349 | 0.861 | 0.528 | -0.106 | 0.0893 | 0.194 | 0.326 | 0.389
O=C(NCc1ccccc1)[C@@]1(CCS(=O)(=O)c2ccccc2)N=C(c2ccc(OCCCO)cc2)O[C@H]1c1ccccc1 | 0.691 | 0.717 | 1.03 | 0.0308 (inactive) | 1.28 | 1.12 | -0.304 | 0.866 | -0.393 | 0.525 | 1.44 | -2.25 | -0.125 | 1.43 | 0.112 | 0.111 | 0.0055 | -0.0597 | 1.32 | 2.03
CC1CC/C=C\[C@H]2OC34C=CCN(C(C)(C)C)C(=O)[C@H]3N(CCCCCCO)C(=O)[C@@H]4C2C(=O)O1 (stereo not given in full) | 2.05 | -0.0908 | 0.416 | -0.0517 (inactive) | 0.0444 | -0.615 | -0.777 | -0.568 | -0.957 | 1.13 | -0.0409 | -0.549 | -1.06 | -0.0234 | 0.725 | -0.154 | -0.0553 | 0.0511 | 0.656 | -1.06
O=C(NCc1ccc(F)cc1)[C@H]1C[C@H]2C(=O)N[C@@H](Cc3ccccc3)C(=O)N2[C@H]1c1ccc(O)cc1 | 1.06 | -0.103 | 0.105 | -0.41 (inactive) | 0.123 | -0.469 | -0.394 | -0.383 | 0.274 | -0.266 | 0.335 | -0.522 | -0.469 | 0.0755 | 0.531 | -0.148 | -0.244 | -0.235 | 0.33 | -0.051
